Source: PubChem BioAssay
Shown are actives, neighbours in structure and some others; about 0.5% of the full set was active somewhere.
Menin-MLL TR inh: inhibitors of human menin-MLL interaction, mutant MLL peptide; 270,000 tested, 0.23% active; O00255; Potency, µM (highest dose often 61.6 µM), inactives show at the highest dose FP activity change, negative = inhibition, most hits filed as inhibitors; Menin + Texas Red MLL mutant peptide, fluorescence polarization; active = well fitted inhibition curve with a large enough effect in the polarisation, with a control signal flat, not every such curve was filed as active; inconclusive = small, poorly fitted or top-dose-only effect, or effect the other way, or a change in a side signal; inactive = no such curve, though single readings can be large or run the other way; the % refers to the polarisation; note: potency is the fitted concentration of half-maximal effect; % of control where 0% means no effect
TRb-SRC2 inh: inhibitors of human thyroid hormone receptor beta-SRC2 interaction; TRbeta-SRC2 peptide binding, fluorescence polarization; receptor liganded with 1 µM T3; Potency, µM (titrated, usually from 106 µM), without a hit: at the highest dose activity change, negative = inhibition, usual class: inhibitors; 280,000 tested, 0.065% active; active = well fitted inhibition curve with a large enough effect; inconclusive = small, poorly fitted or top-dose-only effect, or effect the other way;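 note: potency is the fitted concentration of half-maximal effect; plate controls were bound peptide for no effect and peptide without receptor for full effect; nearly all actives have a fitted effect of over 50% in size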
Target sequence (P10828 whole entry, looked up): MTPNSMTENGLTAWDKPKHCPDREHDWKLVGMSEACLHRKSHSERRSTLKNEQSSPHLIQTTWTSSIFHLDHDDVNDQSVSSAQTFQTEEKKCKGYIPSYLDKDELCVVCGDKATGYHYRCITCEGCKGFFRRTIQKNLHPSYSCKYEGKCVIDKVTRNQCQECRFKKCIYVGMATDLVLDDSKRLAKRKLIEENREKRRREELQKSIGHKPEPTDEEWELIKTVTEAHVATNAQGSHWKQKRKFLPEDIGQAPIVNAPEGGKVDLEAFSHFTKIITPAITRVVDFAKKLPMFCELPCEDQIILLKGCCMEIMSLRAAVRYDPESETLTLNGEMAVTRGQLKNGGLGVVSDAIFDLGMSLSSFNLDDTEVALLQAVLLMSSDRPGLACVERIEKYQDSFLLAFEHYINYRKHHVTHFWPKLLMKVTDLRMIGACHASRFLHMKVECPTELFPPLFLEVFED
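Assay buffer: 20 mM Tris-HCl, 100 mM NaCl, 10% glycerol, 1 mM EDTA, 0.01% NP-40, 1 mM DTT, 1 uM T3, 5% DMSO; TRb LBD 0.6 uM, Texas Red SRC2 20 nM; FP after 5 hr.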
RGS12 GoLoco inh: RGS12 GoLoco-Gai1 interaction inhibition. P63096. Gai1:RGS12 GoLoco peptide FP, rhodamine, 10 min. Potency, µM (highest dose often 61.6 µM), inactives show top-dose activity, negative = inhibition, usual class: inhibitors. 230,000 tested, 0.44% active. AID 880; active = well fitted inhibition curve with a large enough effect, not every such curve was filed as active; inactive = no such curve, though single readings can be large or run the other way; note: potency is the fitted concentration of half-maximal effect; % is set by controls: 0 for no effect and ±100 for the full control effect; nearly all actives have a fitted effect of over 30% in size
Target sequence (P63096 whole entry, looked up): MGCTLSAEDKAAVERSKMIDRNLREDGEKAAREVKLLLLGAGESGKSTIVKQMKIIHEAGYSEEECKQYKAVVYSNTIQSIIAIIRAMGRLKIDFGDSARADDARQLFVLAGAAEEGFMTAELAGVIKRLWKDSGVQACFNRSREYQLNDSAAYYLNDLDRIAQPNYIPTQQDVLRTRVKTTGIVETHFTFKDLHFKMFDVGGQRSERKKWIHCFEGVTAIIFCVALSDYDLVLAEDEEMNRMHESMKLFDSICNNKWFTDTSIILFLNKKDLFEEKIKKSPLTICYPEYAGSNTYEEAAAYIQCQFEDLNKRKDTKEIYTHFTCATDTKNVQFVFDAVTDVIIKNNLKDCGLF
CXXC DNA block: MLL CXXC-DNA interaction inhibition. MLL-CXXC / FITC-HOXA9 DNA fluorescence polarization. Potency, µM (highest dose often 115 µM), without a hit: top-dose activity change, negative = inhibition, hits mostly inhibitors. 290,000 tested, 0.037% active; active = well fitted inhibition curve with a large enough effect in the polarisation, with a control signal flat, not every such curve was filed as active; inconclusive = small, poorly fitted or top-dose-only effect, or effect the other way, or a change in a side signal; inactive = no such curve, though single readings can be large or run the other way; the % refers to the polarisation; note: potency is the fitted concentration of half-maximal effect
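Steps: dispense CXXC domain solution (7 uM) → pin compounds or unlabeled HOX-A9 DNA control → 5 min ambient → add FLSN-HOX-A9 solution (50 nM) → spin → 30 min ambient → fluorescence polarization. Tris pH 7.5/NaCl/DTT/BSA buffer.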
Menin-MLL FL inh: menin-MLL binding inhibition, fluorescein peptide | 290,000 tested, under 10 active | Fluorescence polarization, fluorescein-MLL peptide displacement from menin | FP activity change, % at 61.4 µM; active = well fitted curve in the direction sought with a large enough effect in the polarisation, not every such curve was filed as active; inconclusive = small, poorly fitted or top-dose-only effect, or effect the other way, or a change in a side signal; inactive = no such curve, though single readings can be large or run the other way; the % refers to the polarisation; note: % of control where 0% means no effect
TR SRC2 fluor cs: Texas Red fluorescence interference in TRb-SRC2 counter-screen; TRb/SRC2 Texas Red total fluorescence interference; Potency, µM (series often up to 106 µM), for the others: at the top dose fluorescence change, negative = quenching; 280,000 tested, 0.29% active; AID 1479; active = well fitted curve in either direction with a large enough effect; inconclusive = small, poorly fitted or top-dose-only effect; note: potency is the fitted concentration of half-maximal effect; % is set by controls: 0 for no effect and ±100 for the full control effect
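Human TRβ ligand-binding domain (0.6 uM) and Texas Red SRC2 peptide (20 nM) in Tris buffer with 1 uM T3 and 5% DMSO were incubated with pinned compound for 5 hr at ambient temperature. Total fluorescence was computed as S + 2P (555/632 nm).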
Starred values were filed as active, the others as inactive; [ ] = dose if it differs, or a comment.

`CC[C@H](C)[C@H](NC(=O)[C@H](CC(C)C)NC(=O)[C@H](CO)NC(=O)[C@H](CCC(=O)O)NC(=O)[C@H](CC(C)C)NC(=O)[C@H](Cc1ccc(O)cc1)NC(=O)[C@H](CCCCN)NC(=O)[C@H](CCCCN)NC(=O)[C@H](C)NC(=O)[C@H](CO)NC(=O)[C@H](CC(C)C)NC(=O)[C@H](CCC(N)=O)NC(=O)CNC(=O)[C@H](CC(C)C)NC(=O)[C@H](CC(C)C)NC(=O)[C@H](CCCNC(=N)N)NC(=O)[C@H](CO)NC(=O)[C@H](Cc1ccccc1)NC(=O)[C@H](CC(=O)O)NC(=O)[C@H](CO)NC(=O)[C@@H](NC(=O)[C@H](Cc1ccccc1)NC(=O)[C@@H](NC(=O)CNC(=O)[C@H](CC(=O)O)NC(=O)[C@H](C)NC(=O)[C@@H](N)Cc1cnc[nH]1)C(C)C)[C@@H](C)O)C(N)=O` gave Menin-MLL TR inh -0.4%, TRb-SRC2 inh 1.8%, Menin-MLL FL inh 2.6 and TR SRC2 fluor cs -4.0%.
Screening COc1ccc(-c2cc(C(F)(F)F)n3nc(C(=O)Nc4cc(C(F)(F)F)ccc4Cl)cc3n2)cc1OC returned TRb-SRC2 inh 8.5% and TR SRC2 fluor cs 5.3%.
CC1CCC/C(=C\Nc2ccc(O)cc2)C1=O (stereo not drawn) was read as Menin-MLL TR inh inconclusive, TRb-SRC2 inh 28.2µM*, RGS12 GoLoco inh 28.2µM*, CXXC DNA block 13.3%, Menin-MLL FL inh 2.8 and TR SRC2 fluor cs 12.9%.
Screening O=C(c1cccs1)N1N=C(c2ccccc2)CC1c1ccccc1O (stereo not drawn) returned Menin-MLL TR inh 17.8µM*, TRb-SRC2 inh 0.4%, RGS12 GoLoco inh 6.6%, CXXC DNA block 13.1%, Menin-MLL FL inh 8.1 and TR SRC2 fluor cs 3.8%.
Cc1cccc(S(=O)Cc2ccc(C(=O)NC3CCCCCC3)o2)c1 (stereo not drawn) was read as TRb-SRC2 inh 5.3% and TR SRC2 fluor cs -1.6%.
For CCOc1cc(CNc2ccc(N(C)C)cc2)cc(Br)c1OCC(=O)NC(C)(C)C the results were Menin-MLL TR inh inconclusive, TRb-SRC2 inh 39.8µM*, RGS12 GoLoco inh -13.5%, CXXC DNA block 0.6%, Menin-MLL FL inh -3.1 and TR SRC2 fluor cs 44.7µM*[fluorescent].
For CCCC(=Nc1ccc(N)cc1)C1=C(O)C(C(=O)OC)C(C)(C)CC1=O (stereo not drawn) the results were TRb-SRC2 inh 35.5µM*, RGS12 GoLoco inh 14.1µM*, CXXC DNA block -7.5%, Menin-MLL FL inh -1.0 and TR SRC2 fluor cs 44.7µM*[fluorescent].
CC[n+]1cc(-c2ccccc2)nc(N2CCOCC2)n1 was read as Menin-MLL TR inh -16.8%, TRb-SRC2 inh 1.9%, RGS12 GoLoco inh 7.08µM*, CXXC DNA block -2.9%, Menin-MLL FL inh 2.0 and TR SRC2 fluor cs -0.9%.
Screening O=C(Nc1nc(-c2ccccc2)cs1)C1COc2ccccc2O1 (stereo not drawn) returned Menin-MLL TR inh -19.5%, TRb-SRC2 inh -1.3%, RGS12 GoLoco inh -0.8%, CXXC DNA block 17.1%, Menin-MLL FL inh 4.6 and TR SRC2 fluor cs -4.2%.
Screening CCN(CC)CCNC(=O)c1ccc2nc(CCc3ccccc3)oc2c1 returned TRb-SRC2 inh 4.7% and TR SRC2 fluor cs 1.1%.
For CC1CCCC(C)N1C(=O)Cn1cc(/C=C2/C(=O)Nc3ccccc32)c2ccccc21 (stereo not drawn) the results were Menin-MLL TR inh inconclusive, TRb-SRC2 inh 5.8%, RGS12 GoLoco inh 6.31µM*, Menin-MLL FL inh 0.9 and TR SRC2 fluor cs -5.1%.
For C[N+]1(CCCCCCC(=O)/C=N/O)CCCCCC1 the results were Menin-MLL TR inh 6.9%, TRb-SRC2 inh 5.4%, RGS12 GoLoco inh 12.6µM*, CXXC DNA block 6.5%, Menin-MLL FL inh 4.8 and TR SRC2 fluor cs 0.4%.
For COC(=O)c1ccccc1C(=O)O the results were TRb-SRC2 inh 5.0%[201 µM] and TR SRC2 fluor cs -0.2%[201 µM].
`COC(=O)c1c(-c2ccc(Cl)cc2)noc1N1CCN(c2cccc(C(F)(F)F)c2)CC1` gave TRb-SRC2 inh -1.2% and TR SRC2 fluor cs 1.5%.
For CCOc1cc(CNc2ccc(N3CCCCC3)cc2)cc(Br)c1OCC(=O)NC(C)(C)C the results were Menin-MLL TR inh -16.0%, TRb-SRC2 inh -19.7%, RGS12 GoLoco inh -1.6%, CXXC DNA block 3.7%, Menin-MLL FL inh 1.6 and TR SRC2 fluor cs 2.5%.
O=C1c2ccccc2-c2onc3c(N4CCN(CCO)CC4)cc(N4CCN(C(=O)c5ccco5)CC4)c1c23 was read as Menin-MLL TR inh -2.6%, CXXC DNA block inconclusive and Menin-MLL FL inh inconclusive.
Screening Fc1ccccc1COc1ccc(Br)cc1CNCc1ccncc1 returned Menin-MLL TR inh inconclusive, TRb-SRC2 inh -12.9%, RGS12 GoLoco inh -6.8%, CXXC DNA block -19.8%, Menin-MLL FL inh -1.0 and TR SRC2 fluor cs -3.2%.
Screening CCCOP(=O)(c1ccc(N(C)C)cc1)C(Nc1ccccc1)c1ccc(N(C)C)cc1 (stereo not drawn) returned Menin-MLL TR inh -4.9%, TRb-SRC2 inh -19.0%[53 µM], RGS12 GoLoco inh -9.4%, CXXC DNA block 5.4%, Menin-MLL FL inh 4.1 and TR SRC2 fluor cs 31.6µM*[quencher].
CCCCCSc1nc2sc3c(c2c(=O)n1-c1ccccc1)CCN(C(C)=O)C3 was read as TRb-SRC2 inh -27.6%[53 µM] and TR SRC2 fluor cs 0.0178µM*[quencher].
Screening Cc1ccc(C2=NN(C(=O)c3cccs3)C(c3ccccc3O)C2)cc1 (stereo not drawn) returned Menin-MLL TR inh inconclusive, TRb-SRC2 inh 1.2%, RGS12 GoLoco inh 20.7%, CXXC DNA block -8.9%, Menin-MLL FL inh -0.2 and TR SRC2 fluor cs -2.0%.
Screening O=C(Nc1cccc(Br)c1)N1CCC(CN2CCCCC2)CC1 returned TRb-SRC2 inh -2.3% and TR SRC2 fluor cs 2.7%.
COC(=O)[C@H](CCSC)NC(=O)c1ccc(NC[C@@H](N)CS)cc1-c1ccccc1 was read as Menin-MLL TR inh -1.2%, TRb-SRC2 inh 2.4%, Menin-MLL FL inh -5.9 and TR SRC2 fluor cs -3.6%.
COC(=O)c1ccc(NC(=O)C(C)Sc2nc(=O)cc(N)n2CCc2ccccc2)cc1 (stereo not drawn) was read as TRb-SRC2 inh -7.9% and TR SRC2 fluor cs 17.8µM*[quencher].
Screening CC1OC2(C)OC(=N)C1(C#N)C(C#N)(C#N)C2c1ccccc1 (stereo not drawn) returned Menin-MLL TR inh -1.5%, TRb-SRC2 inh 4.6%, RGS12 GoLoco inh -15.0%, CXXC DNA block -7.4%, Menin-MLL FL inh 2.5 and TR SRC2 fluor cs 3.7%.
Screening CCN1/C(=C/C=C/c2oc3ccc4ccccc4c3[n+]2CC)Oc2ccc3ccccc3c21 returned Menin-MLL TR inh inconclusive, TRb-SRC2 inh 10µM*, RGS12 GoLoco inh -159.6%, CXXC DNA block inconclusive, Menin-MLL FL inh inconclusive and TR SRC2 fluor cs 50.1µM*[fluorescent].
O=C(NC1CCCCC1)N1CCN(C2CCCCC2)CC1 was read as Menin-MLL TR inh -6.5%, TRb-SRC2 inh -4.0%, RGS12 GoLoco inh 5.7%, CXXC DNA block 4.5%, Menin-MLL FL inh 0.4 and TR SRC2 fluor cs 1.8%.
Screening CCCNC(=O)Cn1c(=O)/c(=C\c2ccc(-c3cccc([N+](=O)[O-])c3)o2)s/c1=C\C(=O)C(C)(C)C returned Menin-MLL TR inh inconclusive, TRb-SRC2 inh -4.7%[53 µM], RGS12 GoLoco inh -59.4%, CXXC DNA block -7.6%, Menin-MLL FL inh -3.0 and TR SRC2 fluor cs -0.6%[53 µM].
Screening CCc1ccc(NC(=O)CC2C(=O)NCCN2C(=O)c2ccccc2OC)cc1 (stereo not drawn) returned Menin-MLL TR inh 2.1%, TRb-SRC2 inh -13.0%, CXXC DNA block -0.4%, Menin-MLL FL inh 2.1 and TR SRC2 fluor cs 8.91µM*[quencher].
For CCC(C)NC(=O)c1ccc(-n2c(-c3ccccc3)cc3c2CCCC3)cc1 (stereo not drawn) the results were TRb-SRC2 inh -13.2% and TR SRC2 fluor cs 1.78µM*[quencher].
O=C(O)[C@H]1CCCC[C@@H]1c1c2ccc(=O)c(O)c-2oc2c(O)c(O)ccc12 was read as RGS12 GoLoco inh -9.6%[14.2 µM].
C=CC(=O)NC(C)(C)CS(=O)(=O)O was read as TRb-SRC2 inh 2.7%[201 µM] and TR SRC2 fluor cs -3.2%[201 µM].
